Data reported in PubChem BioAssay (Tox21).
Where “and” joins values, the source holds several entries; their conditions need not be identical. Equal entries are not always repeated. Some structures have more than one record in an assay (separate samples or runs), and their calls can disagree. Calls of active or inactive are those of the source. Unless noted, the call rests on the fitted dose curve; in most records, active means well fitted curve in the direction sought with a large enough effect in the repeat runs; inconclusive means weak or mixed curves; inactive means no such curve, though single readings can be large; an effect the other way counts as inactive or inconclusive. Non-standard residues stand in square brackets, D forms with d. Residues, ends and D or L forms follow the SMILES beside them. Orn = NCCC[C@H](N)C(=O)O

Key:
[1] = qHTS assay to identify small molecule antagonists of the thyroid receptor (TR) signaling pathway - cell viability counter screen (AID 743064); further: nearly all actives have a fitted effect of over 50% in size; further: potency means the concentration at half of the fitted maximal effect
Outline: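 Rat GH3 pituitary tumor cells stably expressing two TR response elements driving luciferase were plated, rested 4 h, then dosed with library compounds and T3 (1 nM final). After 23.5 h at 37 °C, CellTiter-Fluor was added for 30 min and fluorescence recorded.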

[2] = qHTS assay to identify small molecule antagonists of the thyroid receptor (TR) signaling pathway (AID 743065); further: nearly all actives have a fitted effect of over 55% in size; further: potency means the concentration at half of the fitted maximal effect
Outline: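 GH3.TRE-Luc rat pituitary cells (two TREs driving luciferase) were dosed with compound, then stimulated with 1 nM T3 (final) for 23.5 h at 37 C. ONE-Glo luminescence was the read-out, with CellTiter-Fluor fluorescence as the cytotoxicity counter-screen.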

[3] = molecular target: Estrogen receptor (Homo sapiens) (UniProt P03372); experiment: qHTS assay to identify small molecule agonists of the estrogen receptor alpha (ER-alpha) signaling pathway (AID 743075; calls by dose curve; further: potency means the concentration at half of the fitted maximal effect)
[4] = qHTS assay to identify aromatase inhibitors - cell viability counter screen (AID 743084);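 further: cells stimulated with testosterone during compound exposure; nearly all actives have a fitted effect of over 55% in size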; further: potency means the concentration at half of the fitted maximal effect
[5] = system: thyroid hormone receptor (rat, GH3 cells); experiment: qHTS assay to identify small molecule agonists of the thyroid receptor (TR) signaling pathway (AID 743066; calls by dose curve)
[6] = qHTS assay to identify small molecule antagonists of the estrogen receptor alpha (ER-alpha) signaling pathway - cell viability counter screen (AID 743074; calls by dose curve;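 further: HEK293 cells carrying ER-alpha-UAS-bla reporter stimulated with 17beta-estradiol; nearly all actives have a fitted effect of over 45% in size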; further: potency means the concentration at half of the fitted maximal effect)
[7] = qHTS assay to identify small molecule antagonists of the estrogen receptor alpha (ER-alpha) signaling pathway using the BG1 cell line - cell viability counter screen (AID 743081);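 further: compound given together with 17beta-estradiol as the ER stimulus; nearly all actives have a fitted effect of over 45% in size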; further: potency means the concentration at half of the fitted maximal effect
[8] = qHTS assay to identify small molecule that activate the aryl hydrocarbon receptor (AhR) signaling pathway - cell viability counter screen (AID 743086); further: nearly all actives have a fitted effect of over 45% in size; further: potency means the concentration at half of the fitted maximal effect
Outline: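 HepG2-AhR-luc (HG2L7.5c1) cells, 4000/well, treated 24 h at 37 C with compound; viability measured as CellTiter-Fluor fluorescence after 30 min in the same wells as the luciferase read.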

[9] = molecular target: Estrogen receptor (Homo sapiens) (UniProt P03372); experiment: qHTS assay to identify small molecule antagonists of the estrogen receptor alpha (ER-alpha) signaling pathway (AID 743069; active means well fitted curve in the direction sought with a large enough effect in the signal ratio in the repeat runs, not every such curve was filed as active; inconclusive means weak or mixed curves, or effect the other way; inactive means no such curve, though single readings can be large or run the other way; the % refers to the signal ratio; further: potency means the concentration at half of the fitted maximal effect)
Outline: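 HEK293 ER-alpha-UAS-bla GripTite cells, held overnight in 2% charcoal-stripped FBS, 5,000 cells/well, preincubated 4 h, then compound plus 17beta-estradiol for 18 h at 37C. Beta-lactamase read by LiveBLAzer B/G FRET substrate, 2 h at room temperature.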

[10] = molecular target: Estrogen receptor (Homo sapiens) (UniProt P03372); experiment: qHTS assay to identify small molecule agonists of the estrogen receptor alpha (ER-alpha) signaling pathway using the BG1 cell line (AID 743079); further: nearly all actives have a fitted effect of over 20% in size
[11] = qHTS assay to identify small molecule antagonists of the estrogen receptor alpha (ER-alpha) signaling pathway using the BG1 cell line (AID 743080; calls by dose curve;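 further: BG1 cells stimulated with 17beta-estradiol alongside compound; nearly all actives have a fitted effect of over 25% in size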; further: potency means the concentration at half of the fitted maximal effect)
Outline: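 After 5 days in phenol-red-free 10% charcoal-stripped FBS medium, BG1-Luc-4E2 cells were seeded, left 24 h at 37 C, co-treated with compounds and 17beta-estradiol for 21.5 h, then assayed for viability and luciferase.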

Aromatase (Homo sapiens) = Aromatase (Homo sapiens) (UniProt P11511); experiment: qHTS assay to identify aromatase inhibitors (AID 743083); further: nearly all actives have a fitted effect of over 55% in size; further: potency means the concentration at half of the fitted maximal effect
[12] = molecular target: Aryl hydrocarbon receptor (Homo sapiens) (UniProt P35869); experiment: qHTS assay to identify small molecule that activate the aryl hydrocarbon receptor (AhR) signaling pathway (AID 743085); further: nearly all actives have a fitted effect of over 15% in size; further: potency means the concentration at half of the fitted maximal effect;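 on activation: HG2L7.5c1 human HepG2 liver cells with stably integrated DRE-driven firefly reporter; series mostly up to about 70 µM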
Outline: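 Compounds were tested in HepG2 hepatocellular carcinoma cells harbouring a stably integrated luciferase gene under control of 20 DREs. Increased reporter signal after 24 h treatment at 37C was taken as AhR activation.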

[13] = molecular target: Peroxisome proliferator-activated receptor gamma (Homo sapiens) (UniProt P37231); experiment: qHTS assay to identify small molecule agonists of the peroxisome proliferator-activated receptor gamma (PPARg) signaling pathway (AID 743094; active means well fitted activation curve with a large enough effect in the signal ratio in the repeat runs, not every such curve was filed as active; inconclusive means weak or mixed curves, or effect the other way; inactive means no such curve, though single readings can be large or run the other way; the % refers to the signal ratio)
Outline: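 Quantitative HTS agonist mode: stable HEK293H line with UAS-beta-lactamase reporter under PPARg control, 17 h compound exposure at 37C, fluorescence after 1 h FRET substrate loading at room temperature.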

[14] = qHTS assay to identify small molecule antagonists of the peroxisome proliferator-activated receptor gamma (PPARg) signaling pathway - cell viability counter screen (AID 743194); further: nearly all actives have a fitted effect of over 55% in size; further: potency means the concentration at half of the fitted maximal effect
Outline: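 Cytotoxicity counter screen in PPARg-bla HEK293H cells, same wells as reporter assay. Compounds plus 50 nM rosiglitazone (final) for 17 h at 37 C, then viability read by CellTiter-Glo luminescence.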

[15] = qHTS assay for small molecule agonists of the antioxidant response element (ARE) signaling pathway - cell viability counter screen (AID 743203; calls by dose curve; further: nearly all actives have a fitted effect of over 55% in size; further: potency means the concentration at half of the fitted maximal effect)
Outline: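 Seeded at 2,000 cells/well, ARE-bla HepG2 cells were incubated 5 hrs before compound addition. After 16 hrs of treatment at 37C with 5% CO2, CellTiter-Glo reagent was added and luminescence read 30 min later.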

[16] = qHTS assay for small molecule activators of the heat shock response signaling pathway - cell viability counter screen (AID 743209); further: nearly all actives have a fitted effect of over 50% in size; further: potency means the concentration at half of the fitted maximal effect
Outline: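 First, HSE-bla HeLa cells were seeded at 1500 cells/well and kept overnight at 37 C. Next, compounds were pinned in and incubated 5 h. After the FRET substrate step, CellTiter-Glo was added and luminescence read 30 min later.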

[17] = molecular target: Peroxisome proliferator-activated receptor gamma (Homo sapiens) (UniProt P37231); experiment: qHTS assay to identify small molecule antagonists of the peroxisome proliferator-activated receptor gamma (PPARg) signaling pathway (AID 743191; calls by dose curve; further: nearly all actives have a fitted effect of over 30% in size; further: potency means the concentration at half of the fitted maximal effect)
Outline: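 GeneBLAzer PPARg UAS-bla HEK293H cells, 5 h post-plating, exposed to compounds 17 h at 37C. LiveBLAzer B/G FRET substrate added for 1 h at room temperature; beta-lactamase reporter read by fluorescence intensity.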

[18] = qHTS assay for small molecule activators of the heat shock response signaling pathway (AID 743210; active means well fitted activation curve with a large enough effect in the signal ratio in the repeat runs, with a control signal flat, not every such curve was filed as active; inconclusive means weak or mixed curves; the % refers to the signal ratio; further: series mostly up to about 63 µM)
Outline: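 HSE-bla HeLa cells (beta-lactamase reporter under heat shock response elements), plated overnight, then exposed to compounds 5 h at 37 C; LiveBLAzer B/G FRET substrate added, 2.5 h at room temperature, fluorescence intensity read.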

Measured: Potency

Chain of Peroxisome proliferator-activated receptor gamma (Homo sapiens) (P37231 whole entry, looked up): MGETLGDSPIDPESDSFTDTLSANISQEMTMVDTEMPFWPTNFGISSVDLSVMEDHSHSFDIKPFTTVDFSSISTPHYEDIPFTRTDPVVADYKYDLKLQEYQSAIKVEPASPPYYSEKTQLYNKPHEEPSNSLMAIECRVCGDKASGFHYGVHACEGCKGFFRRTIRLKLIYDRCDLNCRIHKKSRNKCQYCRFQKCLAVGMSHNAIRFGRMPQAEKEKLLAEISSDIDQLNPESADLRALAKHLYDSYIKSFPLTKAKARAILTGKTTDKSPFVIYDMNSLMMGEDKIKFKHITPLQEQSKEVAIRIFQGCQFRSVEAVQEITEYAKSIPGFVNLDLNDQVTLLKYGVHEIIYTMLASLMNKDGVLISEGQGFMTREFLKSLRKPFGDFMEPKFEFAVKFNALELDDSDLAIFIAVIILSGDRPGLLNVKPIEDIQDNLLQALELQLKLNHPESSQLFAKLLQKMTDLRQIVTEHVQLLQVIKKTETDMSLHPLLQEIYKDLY
Chain of Aromatase (Homo sapiens) (P11511 whole entry, looked up): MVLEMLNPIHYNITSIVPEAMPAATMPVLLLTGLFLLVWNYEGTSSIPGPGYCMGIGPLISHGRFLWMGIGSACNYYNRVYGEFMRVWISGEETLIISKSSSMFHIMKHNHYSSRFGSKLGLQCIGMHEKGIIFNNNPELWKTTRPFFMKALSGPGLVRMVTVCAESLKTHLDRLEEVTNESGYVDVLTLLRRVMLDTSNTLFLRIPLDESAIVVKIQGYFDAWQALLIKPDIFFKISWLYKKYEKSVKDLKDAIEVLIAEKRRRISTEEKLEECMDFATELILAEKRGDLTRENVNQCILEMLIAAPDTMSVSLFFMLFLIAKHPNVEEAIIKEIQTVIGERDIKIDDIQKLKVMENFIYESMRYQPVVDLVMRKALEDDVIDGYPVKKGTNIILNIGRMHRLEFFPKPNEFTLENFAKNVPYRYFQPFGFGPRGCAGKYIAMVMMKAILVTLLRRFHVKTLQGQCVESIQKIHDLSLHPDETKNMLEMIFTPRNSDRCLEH
Chain of Aryl hydrocarbon receptor (Homo sapiens) (P35869 whole entry, looked up): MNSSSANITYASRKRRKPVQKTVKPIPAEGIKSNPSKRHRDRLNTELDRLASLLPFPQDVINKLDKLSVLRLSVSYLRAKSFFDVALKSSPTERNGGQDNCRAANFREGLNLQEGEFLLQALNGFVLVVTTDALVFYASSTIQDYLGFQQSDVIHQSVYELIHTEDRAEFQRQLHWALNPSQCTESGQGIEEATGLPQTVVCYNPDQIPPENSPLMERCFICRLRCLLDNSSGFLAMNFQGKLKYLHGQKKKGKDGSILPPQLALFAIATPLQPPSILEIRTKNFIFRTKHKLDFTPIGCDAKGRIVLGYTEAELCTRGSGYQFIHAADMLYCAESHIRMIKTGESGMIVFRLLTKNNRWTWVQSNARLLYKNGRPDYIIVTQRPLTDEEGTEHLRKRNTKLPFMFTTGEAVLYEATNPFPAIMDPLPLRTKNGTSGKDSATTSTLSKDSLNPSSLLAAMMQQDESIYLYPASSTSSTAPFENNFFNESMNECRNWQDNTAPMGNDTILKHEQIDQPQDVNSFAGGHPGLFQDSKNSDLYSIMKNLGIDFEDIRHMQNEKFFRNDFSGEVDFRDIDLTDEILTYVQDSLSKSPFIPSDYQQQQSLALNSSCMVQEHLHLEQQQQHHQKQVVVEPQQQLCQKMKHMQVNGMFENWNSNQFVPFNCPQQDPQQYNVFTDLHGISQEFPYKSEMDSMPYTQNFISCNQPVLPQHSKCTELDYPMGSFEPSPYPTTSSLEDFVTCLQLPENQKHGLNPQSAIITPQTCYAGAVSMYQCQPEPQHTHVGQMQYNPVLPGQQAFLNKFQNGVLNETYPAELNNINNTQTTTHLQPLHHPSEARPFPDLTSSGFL
Chain of Estrogen receptor (Homo sapiens) (P03372 whole entry, looked up): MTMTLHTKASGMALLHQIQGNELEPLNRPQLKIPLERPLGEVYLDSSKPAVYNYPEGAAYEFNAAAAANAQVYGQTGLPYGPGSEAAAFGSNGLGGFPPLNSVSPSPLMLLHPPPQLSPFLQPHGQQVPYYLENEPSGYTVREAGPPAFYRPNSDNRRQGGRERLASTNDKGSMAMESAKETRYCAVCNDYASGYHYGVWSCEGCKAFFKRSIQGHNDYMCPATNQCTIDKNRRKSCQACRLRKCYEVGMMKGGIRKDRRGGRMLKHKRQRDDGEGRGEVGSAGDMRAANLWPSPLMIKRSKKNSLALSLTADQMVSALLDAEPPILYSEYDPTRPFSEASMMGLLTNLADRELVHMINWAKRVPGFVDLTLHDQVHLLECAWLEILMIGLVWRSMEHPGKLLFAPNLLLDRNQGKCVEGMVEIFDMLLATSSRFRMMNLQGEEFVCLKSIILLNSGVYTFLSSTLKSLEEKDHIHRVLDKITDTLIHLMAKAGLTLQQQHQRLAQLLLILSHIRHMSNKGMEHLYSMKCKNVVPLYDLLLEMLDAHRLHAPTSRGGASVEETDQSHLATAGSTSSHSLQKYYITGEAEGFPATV

COc1cccc2c1[C@@H]1CN(CCCCn3c(=O)[nH]c4c(sc5ncc(-c6ccccc6)nc54)c3=O)C[C@@H]1CO2
inactive: [3]
active: [1] 11.9 µM | [2] 10.6 µM | [4] 26.6 µM

CCN(CC)C(=O)c1cccnc1
inactive: [1] | [2] | [5] | [6] | [7] | [8]

O=C[C@H](O)[C@@H](O)[C@@H](O)[C@H](O)CO
inactive: [1] | [5] | [9] | [6] | [3] | [10] | [11] | [7] | Aromatase (Homo sapiens) | [4] | [12] | [8] | [13]

COc1cc2c(c(OC)c1OC)-c1c(cc3c(c1OC)OCO3)C[C@@H](C)[C@](C)(O)C2
inactive: [1] | [2] | [5] | [6] | Aromatase (Homo sapiens) | [13]
active: [8] 29.8 µM

CON=C1C[C@]2(C[C@@H]3C[C@@H](C/C=C(\C)C[C@@H](C)/C=C/C=C4\CO[C@@H]5[C@H](O)C(C)=C[C@@H](C(=O)O3)[C@]45O)O2)O[C@H](/C(C)=C/C(C)C)[C@H]1C
active: [1] 5.31 µM | [2] 3.76 µM and 5.31 µM | [6] 6.01 µM and 23.9 µM
inactive: Aromatase (Homo sapiens) | [4] | [12] | [8]

Cc1cc(Br)ccc1NC(=O)CCl
inactive: [5] | [3]
active: [1] 21.7 µM | [2] 19.3 µM | Aromatase (Homo sapiens) 30.6 µM | [4] 13.7 µM | [8] 54.5 µM | [14] 7.76 µM | [15] 54.5 µM | [16] 12.3 µM

Cc1cc(CC(C)CC(C)(C)C)n(O)c(=O)c1 (configuration not stated) (tested in a mixture with another compound)
inactive: [7] | [12] | [8] | [13]
active: [1] 29.8 µM | [2] 21.1 µM | Aromatase (Homo sapiens) 13.3 µM

CCC(C)(C)c1ccc(CC(C)CN2C[C@@H](C)O[C@@H](C)C2)cc1 (some centres not stated)
active: [1] 11.9 µM | [2] 11.9 µM | [11] 29.8 µM
inactive: [3] | [7] | [8] | [17] | [15] | [16] | [18]

CC(C)C[C@@H]1NC(=O)[C@H](CCCN)NC(=O)[C@H](C(C)C)NC(=O)[C@@H]2CCCN2C(=O)[C@@H](Cc2ccccc2)NC(=O)[C@H](CC(C)C)NC(=O)[C@H](CCCN)NC(=O)[C@H](C(C)C)NC(=O)[C@@H]2CCCN2C(=O)[C@@H](Cc2ccccc2)NC1=O (cyclo(V[Orn]L[dF]PV[Orn]L[dF]P))
inactive: [3] | [12]
active: [1] 2.11 µM | [2] 0.841 µM | [6] 10.7 µM | Aromatase (Homo sapiens) 1.88 µM | [8] 18.8 µM

CN(C)CCOc1ccc(/C(=C(/CCCl)c2ccccc2)c2ccccc2)cc1
inactive and 40.5 µM (active): [8]
inactive: [5] | [7] | [12] | [13]
active: [1] 10.6 µM and 10.2 µM | [2] 11.9 µM and 8.09 µM | Aromatase (Homo sapiens) 21.1 µM and 6.42 µM | [4] 45.5 µM | [14] 25.8 µM | [15] 16.1 µM | [16] 28.9 µM

C/C=C/C1=C(C(=O)O)N2C(=O)[C@@H](NC(=O)[C@H](N)c3ccc(O)cc3)[C@H]2SC1
inactive: [1] | [5] | [9] | [6] | [3] | [10] | [11] | [7] | Aromatase (Homo sapiens) | [4] | [12] | [8]

Cc1cnc(C(=O)O)c[n+]1[O-]
inactive: [1] | [5] | [9] | [6] | [3] | [10] | [11] | [7] | Aromatase (Homo sapiens) | [4] | [12] | [8] | [13]

COc1cccc(-c2ccc(/C=C\CN3CCCCCC3)cc2Cl)c1
active: [1] 21.6 µM | [2] 21.6 µM | Aromatase (Homo sapiens) 60.9 µM | [14] 43.4 µM | [15] 54.2 µM
inactive: [9] | [6] | [3] | [7] | [8] | [13]

CC[C@@]1([C@@H]2O[C@@H]([C@H]3O[C@@](O)(CO)[C@H](C)C[C@@H]3C)C[C@@H]2C)CC[C@H]([C@]2(C)CC[C@]3(C[C@H](O)[C@@H](C)[C@@H]([C@@H](C)[C@@H](OC)[C@H](C)C(=O)O)O3)O2)O1 (stereo in doubt)
inactive: [3] | [10] | Aromatase (Homo sapiens) | [4] | [12] | [8]
active: [1] 596 nM and 376 nM | [2] 376 nM and 266 nM
18.8 µM (active) and inactive: [7]

CC(=O)[C@]1(O)Cc2c(O)c3c(c(O)c2[C@@H](O[C@H]2C[C@H](N)[C@H](O)[C@H](C)O2)C1)C(=O)c1ccccc1C3=O
inactive: [14]
active: [1] 0.119 µM | [2] 0.119 µM | [9] 4.77 µM [inconclusive] | [3] 3.38 µM [inconclusive] | [7] 3.35 µM | Aromatase (Homo sapiens) 3.35 µM | [4] 13.3 µM | [8] 13.3 µM | [17] 4.22 µM

O=C(Nc1ccccc1)c1cc(Cl)ccc1O
active: [1] 10.9 µM | [2] 5.45 µM | Aromatase (Homo sapiens) 27.3 µM | [12] 3.06 µM | [14] 6.92 µM
inactive: [5] | [8]

CCCCCCCCCCCC[n+]1ccc2ccccc2c1
inactive: [3] | [12]
active: [1] 7.5 µM | [2] 3.76 µM | [6] 2.13 µM | [11] 7.5 µM | [7] 26.6 µM | Aromatase (Homo sapiens) 10.6 µM

COc1cc2c(cc1O)CCN[C@]21CS[C@@H]2c3c(OC(C)=O)c(C)c4c(c3[C@H](COC1=O)N1[C@@H]2[C@H]2c3c(cc(C)c(OC)c3O)C[C@@H]([C@@H]1O)N2C)OCO4
inactive: [3]
active: [1] 2.4 nM and 4.3 nM | [2] 1.9 nM and 2.7 nM | [9] 33.8 nM [inconclusive] and 49 nM [inconclusive] | [11] 26.6 nM and 43.3 nM | [7] 26.6 µM and 13.7 µM | Aromatase (Homo sapiens) 29.8 nM and 48.6 nM | [4] 24.3 µM | [8] 0.0168 µM
